The results in this text go back to PubChem BioAssay (NCI).

What all share (assay): NCI-60 one-dose screen, 48 h (100 = growth as untreated, 0 = no growth, -100 = all killed)
In one assay the test system is T-47D breast. The following applies: 10 µM unless noted.
In another assay the test system is BT-549 breast. The following applies: 10 µM unless noted.
The test system of another assay is MDA-MB-435 melanoma. The following applies: 10 µM unless noted.
The subject of a further assay is SW-620 colon. The following applies: 10 µM unless noted.
The subject of the next assay is MCF7 breast. The following applies: 10 µM unless noted.
A further assay deals with HCT-116 colon. The following applies: 10 µM unless noted.
The next assay concerns HCC-2998 colon. The following applies: 10 µM.
A further assay deals with KM12 colon. The following applies: 10 µM unless noted.

Each structure is given as a SMILES string. This is part of a sample that, as a whole, favours compounds with a hit. Of some 83,000 tested, about 20% had one in any assay.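 Single-dose data. Exposure time 48 hours. Values below 10 considered active.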 Unmarked numbers belong to inactive results. Calls of active or inactive are those of the source.

For `Cc1nc(Nc2n[nH]c3c2CN(C(=O)N[C@H](CN(C)C)c2ccccc2)C3(C)C)c2sccc2n1`, the growth is -25.2% (active) in the assay with T-47D breast; -42.5% (active) with BT-549 breast; -66.2% (active) in the assay on MDA-MB-435 melanoma; 1.22% (active) in the assay on SW-620 colon; -3.74% (active) in the assay on MCF7 breast; -9.97% (active) in the assay with HCT-116 colon. The results for the growth in the assay with HCC-2998 colon and in the assay on KM12 colon were -55.1% (active) and -12.7% (active), respectively.
On to `CCN(CC)CCOc1ccc(/C(=C(\C)c2ccc(Cl)cc2)c2ccc(Cl)cc2)cc1`, for which the growth in the assay with T-47D breast was 55.2%; in the assay with BT-549 breast, 85.2%; in the assay on MDA-MB-435 melanoma it was 87.1%; in the assay with SW-620 colon it was 30.8%; with MCF7 breast, 34.8%; in the assay with HCT-116 colon, 47%. Moreover, the growth was 93.6% in the assay on HCC-2998 colon and 40.3% in the assay with KM12 colon.
Turning to `COc1ccc(C2CC(=O)c3c(O)c(OC)c(OC)c(OC)c3O2)c(O)c1` (centres undefined), the growth in the assay on T-47D breast is 57.8%; with BT-549 breast it was 60.6%; in the assay on MDA-MB-435 melanoma, -33.7% (active); in the assay with SW-620 colon, 26.2%; in the assay on MCF7 breast it was 32.5%; with HCT-116 colon it was 10.2%. Further, the growth was 15.9% in the assay with HCC-2998 colon and 19.9% in the assay with KM12 colon.
Regarding `COc1cc2cc(NCc3ccc(F)cc3)nc(C)c2cc1OC`, the growth in the assay on T-47D breast was 53.2%; in the assay with BT-549 breast, 29%; in the assay with MDA-MB-435 melanoma it was 24.6%; in the assay with SW-620 colon it was 21.8%; in the assay on MCF7 breast, 68.6%; in the assay with HCT-116 colon, 9.34% (active). Moreover, the growth in the assay with HCC-2998 colon and in the assay with KM12 colon was 42.3% in each case.
Consider `Nc1ncnc2c1c(-c1cccc(OCc3ccccc3)c1)cn2C1CC(CN2CCC2)C1` (centres undefined), for which the growth was -38.2% (active) in the assay on T-47D breast; 33% in the assay with BT-549 breast; -43.6% (active) in the assay with MDA-MB-435 melanoma; 3.94% (active) with SW-620 colon; -22% (active) with MCF7 breast; 9.54% (active) with HCT-116 colon. Besides, the growth with HCC-2998 colon was 17%; in the assay with KM12 colon, 6.66% (active).
Consider `CCN1CCN(Cc2ccc(Cc3ncc(F)c(-c4cc(F)c5nc(C)n(C(C)C)c5c4)n3)nc2)CC1`, for which the growth in the assay with T-47D breast is 65.2%; with BT-549 breast it was 61%; in the assay on MDA-MB-435 melanoma, 45.9%; in the assay with SW-620 colon it was -5.5% (active); with MCF7 breast, 25.1%; with HCT-116 colon, 5.58% (active). Also, the growth was 54.7% in the assay with HCC-2998 colon and 28% in the assay on KM12 colon.
As to `COc1cc2ncnc(Nc3ccc(O)cc3)c2cc1OC`, the growth in the assay on T-47D breast was 53.9%; in the assay with BT-549 breast, 80%; in the assay with MDA-MB-435 melanoma, 91.6%; with SW-620 colon, 112%; with MCF7 breast it was 90.4%; in the assay with HCT-116 colon, 75.3%. In addition, the figures for the growth in the assay on HCC-2998 colon and in the assay on KM12 colon were 100% and 89.7%, respectively.
Take `COCC(=O)NC/C=C/c1ccc2ncnc(Nc3ccc(Oc4ccc(C)nc4)c(C)c3)c2c1`: the growth with T-47D breast is -0.662% (active); with BT-549 breast it was 62%; in the assay on MDA-MB-435 melanoma, 32.9%; in the assay on SW-620 colon it was 47.9%; with MCF7 breast, 49.1%; in the assay with HCT-116 colon, 29.3%. The growth with HCC-2998 colon is 36.6%; with KM12 colon, 28.8%.
Take `CC(=O)Nc1cccc(-n2c(=O)n(C3CC3)c(=O)c3c(Nc4ccc(I)cc4F)n(C)c(=O)c(C)c32)c1`: the growth in the assay with T-47D breast was 51.3%; with BT-549 breast, 60.7%; in the assay with MDA-MB-435 melanoma, 27.7%; in the assay on SW-620 colon, 19%; in the assay on MCF7 breast it was 80.8%; in the assay on HCT-116 colon, 10.6%. Besides, the growth is -26.9% (active) in the assay on HCC-2998 colon and 23% in the assay with KM12 colon.
For `CC(C)(C)CC(C)(C)Nc1c(-c2c(O)c3ccccc3oc2=O)nc2c(Cl)cc(C(F)(F)F)cn12`, the growth was 95.3% in the assay with T-47D breast; 78.7% in the assay with BT-549 breast; 103% in the assay with MDA-MB-435 melanoma; 102% in the assay with SW-620 colon; 107% with MCF7 breast; 70.4% in the assay on HCT-116 colon. Moreover, the values for the growth in the assay on HCC-2998 colon and with KM12 colon were 107% and 103%, respectively.
For `COc1c(C(NC(=O)c2ccccc2)c2sccc2C)cc(Cl)c2cccnc12` (centres undefined), the growth with T-47D breast is 90.8%; in the assay with BT-549 breast, 97.1%; with MDA-MB-435 melanoma, 108%; in the assay with SW-620 colon it was 100%; in the assay with MCF7 breast, 100%; in the assay on HCT-116 colon it was 84.1%. Further, the values for the growth in the assay with HCC-2998 colon and in the assay on KM12 colon were 112% and 104%, respectively.
Take `COC(=O)[C@@H](OC)[C@@H]1Cc2cc3cc(OC4CC(OC5CC(O)C(O)C(C)O5)C(O)C(C)O4)c(C)c(O)c3c(O)c2C(=O)[C@H]1OC1CC(OC2CC(OC3CC(C)(O)C(O)C(C)O3)C(O)C(C)O2)C(O)C(C)O1` (some centres undefined): the growth is 4% (active) with T-47D breast; -32.9% (active) in the assay with BT-549 breast; -62.4% (active) in the assay on MDA-MB-435 melanoma; 8.04% (active) in the assay on SW-620 colon; 8.9% (active) in the assay on MCF7 breast; 3.51% (active) with HCT-116 colon. In addition, the figures for the growth in the assay on HCC-2998 colon and in the assay with KM12 colon were -32.9% (active) and 1.5% (active), respectively.
Regarding `CC(C)c1ccc(/C=N/Nc2nc3ccccc3s2)cc1`, the growth in the assay on T-47D breast is 78.2%; in the assay with BT-549 breast, 99%; with MDA-MB-435 melanoma, 107%; in the assay on SW-620 colon, 102%; with MCF7 breast, 76.2%; in the assay on HCT-116 colon, 89%. The growth in the assay on HCC-2998 colon was 104%; with KM12 colon, 89%.
